Experimental findings from PubChem BioAssay AID2685 (National Center for Advancing Translational Sciences (NCATS), 2010) are described below.

About 2,100 (0.66%) of roughly 320,000 compounds were called active. Another 53% or so got no clear call; they are omitted. The call rests on the fitted dose curve; in most records, active means well fitted inhibition curve with a large enough effect in the signal ratio, with a control signal flat (not every such curve was filed as active); inconclusive means small, poorly fitted or top-dose-only effect, or effect the other way, or a change in a side signal; inactive means flat fitted curve, though single readings scatter; the % refers to the signal ratio. For the sample, actives were picked, then their nearest neighbours and some compounds at random.
Potency means the concentration at half of the fitted maximal effect.

A short description of this assay: qHTS Assay for Lipid Storage Modulators in Drosophila S3 Cells.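 On cell number change: cells counted by Cell Tracker Red CMTPX staining in the red channel.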 On lipid storage change, negative = inhibition: on the % scale 0 is the no-effect control and ±100 the full control effect. Particulars: BODIPY lipid droplet fluorescence, 18-24 h, cells fed with added oleic acid; cell number change: measured here: cell count max response; series mostly up to 46.1 µM; lipid storage change, negative = inhibition: at the top concentration. In outline: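 Drosophila S3 cells loaded with oleic acid (400 uM, as added) and compounds at several concentrations; lipid droplets imaged by 488-nm laser-scanning cytometry, 500–530 nm intensity and object ratio to cell channel. Percent activity normalized to 20 uM Triacsin C.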
In general terms: qHTS replaces the single test concentration by a dilution series.
With `CC(=O)c1sc(Nc2ccc(C)cc2)nc1C`, the “lipid storage change, negative = inhibition” value is 3.82% (inactive) and the cell number change is 7.99%. As to `C=CCSc1nnc(NC(=O)C2CC(=O)N(Cc3ccc(C)cc3)C2)s1` (stereo not drawn), the “lipid storage change, negative = inhibition” value is 18.9% (inactive) and the cell number change was found to be -7.78%. As to `CCN=C1S/C(=C\c2cc(Br)c(O)c(OC)c2)C(=O)N1CC`, the “lipid storage change, negative = inhibition” value is -24.6% (inactive) and the cell number change was -10.5%.

On to `C=CCN(C(=O)c1oc2c(Cl)cc(C)cc2c1C)C1CCS(=O)(=O)C1` (stereo not drawn), for which the Potency is 20.6 µM (active) and the cell number change was 7.31%. As for `COc1cccc(CC(NC(C)=O)C(=O)NC2CCN(C(=O)c3ccc(Cl)cc3)CC2)c1` (stereo not drawn), the Potency was 3.26 µM (active) and the cell number change amounted to -13.3%.

Regarding `COCCCN1C(=O)C(O)=C(C(=O)c2ccco2)C1c1ccccc1` (stereo not drawn), the Potency was 3.66 µM (active) and the cell number change is -2.26%.

As to `Cc1[nH]c(C)c(S(=O)(=O)N(Cc2ccccc2)C(C)(C)C)c1C(=O)N1CCCC1`, the compound was called inactive and the cell number change is -27.6%.

Turning to `O=C(CN1C2CCCC1CC(NC(=O)c1ccco1)C2)Nc1ccccc1C(F)(F)F` (stereo not drawn), the “lipid storage change, negative = inhibition” value is 6.75% (inactive) and the cell number change was 1.61%. In the case of `CCCCCNC(=O)c1ccc2c(=O)n(CC3CCCO3)c(=S)[nH]c2c1` (stereo not drawn), the compound was called inactive and the cell number change turned out to be 12.5%. Take `CCCCOC(=O)c1ccc(NC(=O)C(CCS(C)(=O)=O)NC(C)=O)cc1` (stereo not drawn): the “lipid storage change, negative = inhibition” value is -3.02% (inactive) and the cell number change came to 13%. As to `CCN1CCCC1CNC(=O)c1cn(C)c2ccc(S(=O)(=O)N3CCCCCC3)cc2c1=O` (stereo not drawn), the “lipid storage change, negative = inhibition” value is -0.86% (inactive) and the cell number change was found to be 3.92%. In the case of `COc1ccc(S(=O)(=O)Nc2c(C(=O)O)[nH]c3ccccc23)cc1OC`, the “lipid storage change, negative = inhibition” value was 25.4% (inactive) and the cell number change is 2.12%. Taken in the same sequence, the figures for `CCCn1c(=N)n(CC(=O)OCC)c2ccccc21` were 10.3% (inactive) and 13.2%. Take `COc1ccc(C(=O)N2CCc3cc(OC)c(OC)cc3C2)cc1OC`: the “lipid storage change, negative = inhibition” value is 2.92% (inactive) and the cell number change is -23.8%.

Consider `COc1cc(/C=C/C(=O)NC(C)(C)C)ccc1OCc1ccccc1`, for which the Potency was 29.1 µM (active) and the cell number change was -27.6%.

Consider `O=C(COc1ccc([N+](=O)[O-])cc1)Nc1cc(C(=O)O)cc(C(=O)O)c1`, for which the outcome was inactive and the cell number change stood at 11.2%. Consider `COc1ccc(C)cc1NC(=O)C1CCN(S(=O)(=O)c2cccc3nonc23)CC1`, for which the Potency is 3.66 µM (active) and the cell number change is 15.9%. Taken in the same sequence, the figures for `CCC(C(=O)NC1CCCC1)N(Cc1ccccc1Cl)C(=O)c1snc(C(N)=O)c1N` (stereo not drawn) were 0.58 µM (active) and -3.04%. Consider `O=C(NCc1ccccn1)C1CCN(S(=O)(=O)c2cnc[nH]2)CC1`, for which the “lipid storage change, negative = inhibition” value was -1.49% (inactive) and the cell number change was -2.16%. As for `CCOc1cc(N2CCOCC2)c(OCC)cc1NC(=O)Cn1[nH]c(=O)c2ccccc2c1=O`, the “lipid storage change, negative = inhibition” value was 5.54% (inactive) and the cell number change is 7.32%. Taken in the same sequence, the figures for `Cc1cccc(OCCC(=O)OCC(=O)N2CCc3ccccc32)c1` were 0.68% (inactive) and 16.2%. For the compound `Cn1c(=O)c2c(SCC(=O)N3CCOCC3)nc(-c3ccccc3Cl)nc2n(C)c1=O`, the call was inactive and the cell number change is -19.8%. Take `COc1ccc(C(=O)N2CCCC(C(N)=O)C2)cc1S(=O)(=O)N1CCOCC1` (stereo not drawn): the “lipid storage change, negative = inhibition” value was -1.8% (inactive) and the cell number change was 10.1%. `Cc1ccc(S(=O)(=O)CCc2nc3ccccc3s2)cc1C`: the Potency is 18.4 µM (active) and the cell number change was 19.6%. Take `O=C(OCc1cc(Cl)ccc1OC(F)F)c1cc(S(=O)(=O)O)ccc1O`: the Potency was 1.64 µM (active) and the cell number change is -6.52%. Regarding `CN1[C@@H](CC(=O)c2ccccc2)CCC[C@H]1C[C@H](O)c1ccccc1`, the “lipid storage change, negative = inhibition” value was 4.29% (inactive) and the cell number change was 9.08%.

As to `CCOc1ccc(OCc2ccc(C(=O)Nc3ccc(Cl)cn3)o2)cc1`, the “lipid storage change, negative = inhibition” value was 12.2% (inactive) and the cell number change turned out to be 16.1%. Regarding `CCNC(=S)N1CCc2cc(OC)c(OC)cc2C1COc1ccc(OC)cc1` (stereo not drawn), the “lipid storage change, negative = inhibition” value is 6.83% (inactive) and the cell number change is -7.02%. As to `O=C(COC(=O)CNS(=O)(=O)c1cccc(Br)c1)NC(=O)Nc1ccc2c(c1)OCCO2`, the call was inactive. On to `CCN(CC)C(=O)c1cccc2c1C(=O)c1ccccc1-2`, for which the “lipid storage change, negative = inhibition” value was 9.17% (inactive) and the cell number change was 11.5%.

For `CC(=O)Nc1c(O)nc(SCC(=O)N2CCCCC2)[nH]c1=O`, the “lipid storage change, negative = inhibition” value is 14.1% (inactive) and the cell number change is -10.1%. As for `O=C(NCC1CCCO1)c1ccc(NS(=O)(=O)c2cccc([N+](=O)[O-])c2)cc1` (stereo not drawn), the “lipid storage change, negative = inhibition” value is -23.3% (inactive) and the cell number change is 5.5%.

In the case of `CCOCCCNC(=O)C(Cc1ccccc1)NC(=O)c1ccco1` (stereo not drawn), the Potency is 13 µM (active) and the cell number change is -1.42%. With `COc1ccc(C(C)NC(=O)C2C(=O)NC3(C)CC2c2ccccc2O3)cc1` (stereo not drawn), the “lipid storage change, negative = inhibition” value is 9.39% (inactive) and the cell number change was -6.03%. Take `CC(C)CN1CCN(Cc2cccn2-c2ccc(Cl)cn2)CC1CCO` (stereo not drawn): the “lipid storage change, negative = inhibition” value is 5.56% (inactive) and the cell number change is 10.5%. As to `Cc1cc(NS(=O)(=O)c2ccc(NC(=O)CSc3nc4ncccc4[nH]3)cc2)nc(C)n1`, the “lipid storage change, negative = inhibition” value is -7.33% (inactive) and the cell number change turned out to be -9.17%. On to `O=C(CN1C(=O)COc2ccccc21)N1CCCc2ccccc21`, for which the “lipid storage change, negative = inhibition” value was -23.7% (inactive) and the cell number change came to 11.3%.

In the case of `CCn1c(CCNC(=O)c2ccco2)nc2ccccc21`, the “lipid storage change, negative = inhibition” value is 2.45% (inactive) and the cell number change came to -11.3%. In the case of `COc1ccc(NC(=O)N2CCN(c3nc4ccccc4n3C(C)C)CC2)cc1`, the Potency was 14.6 µM (active) and the cell number change came to -28.6%. In the case of `O=C(c1ccco1)N1N=C(c2ccc3nccnc3c2)CC1c1ccccc1` (stereo not drawn), the “lipid storage change, negative = inhibition” value is 2.86% (inactive) and the cell number change was 13.8%.

Turning to `CCOc1cccc(C(=O)Nc2ccc3ccccc3c2)c1`, the compound was classed as inactive and the cell number change is 17.9%. Taken in the same sequence, the figures for `COCCN(C(=O)CCC(=O)Nc1nccs1)C(C(=O)NC(C)(C)C)c1ccc(F)cc1` (stereo not drawn) were “inactive” and 9.66%. Consider `CCOC(=O)C1[C@H]2C(=O)N(C(C)c3ccc(OC)cc3)C[C@]23C=C[C@H]1O3` (stereo partly drawn), for which the “lipid storage change, negative = inhibition” value was 4.99% (inactive) and the cell number change is -3.61%. Turning to `CN1CCN(S(=O)(=O)c2ccc(Nc3cccc(Cl)c3)c([N+](=O)[O-])c2)CC1`, the “lipid storage change, negative = inhibition” value was 10.8% (inactive) and the cell number change was 8.16%. With `C/C(N)=C(/C#N)C(=O)CSc1nnc(-c2ccc3c(c2)OCO3)o1`, the result was inactive and the cell number change worked out at 22.5%. On to `CCOc1ccc(/C=C2/Sc3ccc(C(=O)N4CCOCC4)cc3N(C)C2=O)cc1OC`, for which the Potency was 20.6 µM (active) and the cell number change was found to be -3.07%. On to `O=C(O)c1ccc(-n2nnnc2SCc2ccccc2)cc1`, for which the call was inactive and the cell number change is 17.8%.
